Compound activity deposited in PubChem BioAssay by several laboratories.
MLLE-PAM2 inh = inhibitors of PABP1 MLLE–PAM2 peptide binding, primary screen, biochemical, fluorescence polarization, FITC-PAM2, GST-MLLE; hit rate 0.36% among 360,000; AID 588489, 2011; inhibition, % at 20 µM; in the data active = inhibition above about 35%, passing the limit was not always enough;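 note: plate controls were DMSO wells with GST-MLLE for no effect and wells lacking GST-MLLE protein for full effect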
eIF4H inh = human eIF4H binding inhibitors, primary screen, translation initiation inhibitor project, biochemical, uHTS, fluorescence polarization; Eukaryotic translation initiation factor 4H (Homo sapiens), Q15056; eIF4H fluorescence polarization binding assay; inhibition, % at 35 µM; hit rate 0.94% among 290,000; AID 2012, 2009;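 note: calls also rest on retests at 20 µM and on dose response follow-up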
PABP polyA inh = PABP poly(A) RNA binding inhibitors, primary screen, biochemical, fluorescence polarization, uHTS; Polyadenylate-binding protein 1 (Homo sapiens), P11940; calls only at 35 µM; hit rate 1% among 290,000; AID 2014, 2009;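 note: calls also rest on retests at 20 µM and on dose response follow-up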
eIF4E-4G inh = eIF4E–eIF4G protein interaction inhibitors, primary screen, biochemical, uHTS, TR-FRET, eIF4GI fragment; Eukaryotic translation initiation factor 4E (Mus musculus) + Eukaryotic translation …; TR-FRET eIF4E-eIF4GI(517-606) binding, 2 h; inhibition, % at 21.7 µM; hit rate 0.37% among 220,000;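 active = inhibition above about 30%, limit read from the data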;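 note: 0% = full FRET control wells and 100% = background wells lacking eIF4GI fragment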
An asterisk follows results filed as active; i = inactive; ? = inconclusive; / = no result given; + = active, no number. In the library only some 1.5% were active in any assay of this set; here they are far more common. Unless noted, the rule behind the calls is not given here.

SMILES | MLLE-PAM2 inh | eIF4H inh | PABP polyA inh | eIF4E-4G inh
Cc1cc(C(=O)CSc2nc3ccccc3o2)c(C)n1CC1CCCO1 (configuration not stated) | -7 | 52* | + | 1
O=c1cc(/C=C/c2cccs2)[nH]c2ccccc12 | 11 | -6 | i | 1
CCC(SC1=NCCS1)C(=O)Nc1ccc(S(N)(=O)=O)cc1 (configuration not stated) | 41* | 7 | i | 14
C=CCN(CC=C)C(=S)Nc1ccc2nsnc2c1 | 52* | 13 | i | 3
Cc1cc2cc(CNC(=O)Nc3ccccc3)ccc2n1C | 63* | 11 | i | 0
CC(C)(C)N(Cc1ccccc1)C(=O)CSc1ncn[nH]1 | -4 | -14 | i | /
NCCCC[C@H](NC(=O)C1CCNCC1)c1nnc(CN)o1 | / | 9 | i | -2
CC(C)n1nc(C(=O)Oc2cccc(Cl)c2Cl)c2ccccc2c1=O | -7 | 3.7* | + | 6
O=c1[nH]ncc(NCc2ccc(Cl)cc2)c1Cl | -10 | 0 | + | -2
O=C(NCc1ccc(F)cc1)c1cc(C2CCCCN2C(=O)c2ccc(Cl)cc2)on1 (configuration not stated) | 1 | / | / | /
COCCNc1nc(-c2cc(C)n(CCc3ccc(OC)cc3)c2C)cs1 | -61 | 88 | i | 14
CCOC(=O)c1ccc2c(c1)n(CC)c(C)[n+]2CC | -125 | -5 | i | 24
CC(C)C(=O)N(c1ccc2oc(=O)sc2c1)S(=O)(=O)c1cccs1 | 44* | -1 | i | -1
CCn1c(C)[n+](CC)c2ccc(C(=O)N(C)c3ccccc3)cc21 | -113 | -4 | + | 19
Cc1cnc(CNC(=O)CC2C(=O)NCCN2Cc2cccc(F)c2F)cn1 (configuration not stated) | 21 | 81* | + | /
Oc1ccc(C=Nc2ccccc2-c2nc3ccccc3[nH]2)c(O)c1 | -8 | 3 | i | 3
O=C(N/N=C/c1ccc([N+](=O)[O-])o1)c1ccccc1NS(=O)(=O)c1cccs1 | -2 | 76 | + | -2
O=c1[nH]cc(COCC(F)CCl)c(=O)[nH]1 (configuration not stated) | 2 | -10 | i | 97*
Cc1cc(NC(=O)COC(=O)C2CC(=O)N(c3cccc(C)c3C)C2)no1 (configuration not stated) | -3 | -4 | i | /
O=C(CSc1ccsc1[N+](=O)[O-])Nc1cccc(F)c1 | -1 | 74 | i | 50*
COC(=O)/C(C(C)=O)=C(/C=C/C=C/N(C)C)N(C)C | 19 | 80* | + | -1
CCc1noc(C)c1C(=O)NNC(=O)COc1ccc(C)cc1 | -4 | / | / | /
Nn1c(SCc2ccccc2F)nnc1-c1ccccn1 | -8 | 4.1* | + | -3
CCCCNC(=O)C1(C)CCCCN1C(=O)c1oc2ccccc2c1C (configuration not stated) | 0 | / | / | /
O=C1c2nc3cc(-c4ccco4)[nH]n3c(=O)c2CN1Cc1ccccc1 | 12 | 85* | + | -2
SMILES | MLLE-PAM2 inh | eIF4H inh | PABP polyA inh | eIF4E-4G inh
CNC(=S)NN=C(C)c1ccc(OC)cc1O | 43* | / | / | /
COCCNC(=O)C1(C)CCCN(C(=O)c2ccc(F)cc2Cl)C1 (configuration not stated) | -1 | / | / | /
COC(=O)[C@@]1(C)[C@H]2C(=O)N(Cc3ccccc3)C(=O)[C@H]2[C@H]2CN=C(SC)N21 | -20 | / | / | /
O=C(NC1CCCCCC1)C(=S)N1CCOCC1 | 44* | 6 | i | 0
NS(=O)(=O)c1ccc(CCNc2nn3c(-c4cccc(OC(F)(F)F)c4)cnc3s2)cc1 | -36 | / | / | /
Cc1nnc(SCC(=O)Nc2ccccc2)[nH]c1=O | 29 | -1 | i | 3
N#C/C(=C/c1ccccc1[N+](=O)[O-])C(=O)NCc1ccco1 | 20 | 63* | + | 1
Cc1ccc([C@H]2C[C@@H](O)[C@H](n3cc(COC(=O)c4ccccc4)nn3)CN2C(=O)c2cccs2)cc1 | -10 | / | / | /
C[C@H](CO)N1C[C@H](C)[C@@H](CN(C)S(=O)(=O)c2ccccc2C#N)OCc2cnnn2CCCC1=O | 1 | / | / | /
Cc1ccc(S(=O)(=O)Cc2ccc([N+](=O)[O-])cc2)cc1 | 8 | 98* | + | /
COCCNC(=O)C1(C)CCCN(Cc2ccc(C)c3ccccc23)C1 (configuration not stated) | -4 | / | / | /
COC(=O)c1sc(NC(=S)NC(=O)c2ccccc2)nc1C | 28 | 2 | i | -2
O=C(O)CCn1c(CO)nc2ccccc21 | -3 | 0 | i | 1
COc1ccc(-c2nnc(-c3ccc(N(C)C)cc3)o2)cc1 | -6 | -3 | i | 0
CCn1c(NC(=O)Nc2cccc(C)c2C)cc2sccc21 | -10 | 87* | + | 1
CCO/C=C/C(O)(CNC(=O)c1ccc(C(C)(C)C)cc1)C(F)(F)F (configuration not stated) | -11 | 99 | + | -3
COC(=O)c1ccc(Cn2c(C)c(C(=O)NCc3ccco3)sc2=O)o1 | 12 | / | / | /
COCCN(Cc1ccc(C)c(Br)c1)C(=O)Cn1cnc(S(=O)(=O)N2CCCC2)c1 | 12 | -11 | i | /
O=[N+]([O-])c1cc([N+](=O)[O-])c2cc3ccccc3nc2c1 | 45* | 22 | i | /
CCn1c(CSc2nc3ccccc3s2)nnc1SCC(=O)c1ccc(O)c(O)c1 | -57 | 52* | + | -1
COc1ccccc1S(=O)(=O)N(C)C[C@@H]1Oc2ncc(-c3ccc(C)cc3)cc2C(=O)N([C@H](C)CO)C[C@@H]1C | -31 | / | / | /
Cc1oc(-c2ccc(Cl)cc2)nc1CN1CCC(C(=O)NCc2ccco2)CC1 | -10 | 4 | i | 64*
CS(=O)(=O)c1ccc(Nc2nc(C(N)c3ccccc3)cs2)cc1 (configuration not stated) | -18 | / | / | /
CN1CCc2c(sc3c2C(=O)NC(c2cccs2)N3)C1 (configuration not stated) | -12 | ? | i | -12
Cc1ccc(NC(=O)CN2C(=O)N/C(=C/c3cccn3-c3ccc(C(=O)O)cc3)C2=O)cc1 | -12 | 88 | i | 34*
Cc1cccc(Cn2c(N3CCN(C)CC3)nc3c2c(=O)n(C)c(=O)n3C)c1 | -4 | -3 | i | /
CCN(CC)C(=O)C1=C(C)N(CCC2=CCCCC2)C(=O)C(CC(=O)NCCCN(C)C)C1 (configuration not stated) | 10 | / | / | /
COc1ccc(NC(=O)CSc2[nH]c(=O)cc(C)c2C#N)cc1OC | 1 | -4 | i | -2
